Screening results (PubChem)
Sampled rows, rich in hits. Any-hit rate of the full collection: about 2.2%.
aSyn yeast inh = qHTS of alpha-syn Inhibitors. Yeast expressing alpha-synuclein, growth rescue, BacTiter-Glo, 24 h. Potency, µM (series often up to 46.1 µM), without a hit: top-dose growth rescue (activation), actives largely listed as activators. actives 0.14% (n = 370,000); note: % of control where 0% means no effect; nearly all actives have a fitted effect of over 65% in size
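Screening used galactose-induced yeast with toxic alpha-synuclein levels, exposed to compound for 24 hr at 30 deg C. Cell growth, read with BacTiter-Glo luminescence, gave the measured signal.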
FUS yeast rescue = qHTS for Suppressors of FUS Proteinopathy: Primary screen using FUS-linked yeast assay. S. cerevisiae FUS-expressing, growth rescue, OD600, 24 h. Potency, µM (highest dose often 76.6 µM), most hits filed as activators. actives 0.24% (n = 390,000);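 note: plate controls were DMSO vehicle for no effect and reference control for full effect; nearly all actives have a fitted effect of over 55% in size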
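Absorbance at 600 nm, taken 24hr after compound addition, measured rescue of FUS-yeast growth at 30C. Induction used 2% galactose with seeding at OD 0.005. Controls: CP55940 from 92uM final, DMSO only.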
Mito fusion yeast = qHTS Assay for Small Molecule Inhibitors of Mitochondrial Division or Activators of Mitochondrial Fusion. S. cerevisiae fusion-defective mutant growth rescue, CellTiterGlo 48 h. Potency, µM (top dose mostly 46.1 µM), for inactives: at the highest dose growth rescue (activation), most hits filed as activators. actives 0.23% (n = 320,000); note: % of control where 0% means no effect; nearly all actives have a fitted effect of over 45% in size
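Temperature-sensitive fusion-defective S. cerevisiae (e.g. fzo1-1, mgm1-5) were grown with compound in YPEG medium (3% ethanol, 3% glycerol) for 48 hours at 37C. Growth rescue was measured as viability by CellTiterGlo luminescence after 10 minutes at ambient.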
Abeta rescue = qHTS for compounds that reverse cellular toxicity of Amyloid beta (A-beta) peptide in yeast: Primary Screen | yeast expressing A-beta42, growth rescue, OD600, 48 h; response scale: 0% DMSO, 100% iron-clioquinol control | Potency, µM (top dose mostly 46.1 µM), hits mostly activators | actives 0.063% (n = 410,000) | AID 1347071, 2019; note: nearly all actives have a fitted effect of over 55% in size
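Yeast A-beta toxicity model in growth medium with pinned compounds, 48 h at 30 C; growth read as absorbance at 600 nm. Normalized to FeCl3/clioquinol equimolar mix (positive) and DMSO (negative).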
TDP-43 yeast inh = qHTS of TDP-43 Inhibitors; TDP-43 expressing yeast growth rescue, BacTiter-Glo, 24 h; Potency, µM (top dose mostly 46.1 µM), inactives show at the highest dose growth rescue (activation), hits mostly activators; actives 1.8% (n = 410,000); AID 652104, 2013; note: % of control where 0% means no effect; nearly all actives have a fitted effect of over 50% in size
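In this qHTS, compounds that restore growth of yeast expressing TDP-43 appear as activators. Cells (OD600=0.02, galactose medium, raffinose-pregrown) are incubated with compound 24 hr at 30 deg C and growth is quantified by BacTiter-Glo.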
Active calls of the source: *; i = inactive; u = inconclusive; x = no result shown; ! = not confirmed by another sample; [ ] = remark or other dose. Calls come from the whole dose curve; as a rule, active = well fitted curve in the direction sought with a large enough effect; inconclusive = small, poorly fitted or top-dose-only effect, or another doubt; inactive = no such curve, though single readings can be large; an effect the other way counts as inactive or inconclusive. Potency is the fitted concentration of half-maximal effect.

SMILES	aSyn yeast inh	FUS yeast rescue	Mito fusion yeast	Abeta rescue	TDP-43 yeast inh
Cc1cc(C)c(NS(=O)(=O)c2ccc3c(c2)CC(C)N3C(=O)C2CCC2)c(C)c1 (stereo not drawn)	x	u	x	i	11.2µM*
Cc1nn2c(COc3ccc(NC(=O)c4ccccc4Cl)cc3)nnc2c2ccccc12	u	22.4µM*	19.4%	i	-4.1%
O=S(=O)(c1ccc(Cl)cc1)N1CCN(c2nc(-c3ccccc3)nc3ccccc23)CC1	-1.0%	x	x	x	x
CCOC(=O)CC[C@@]1(C(=O)OCC)C[C@@H](CC(=O)NCCCOC)C(=O)N2CCCC=C21	x	i	x	x	x
O=S(=O)(Nc1cccc2c1CCCC2)c1cccc(C(F)(F)F)c1	u	i	-9.6%	u	25.1µM*
O=C(Nc1nc(-c2ccccn2)cs1)C1COc2ccccc2O1 (stereo not drawn)	u	i	u	i	u
O=C(O)c1ccccc1Nc1ccccc1	-0.4%	i	23.1µM*!	i	-36.8%
O=C(C[n+]1ccccc1Cl)c1ccc2ccccc2c1	3.0%	x	x	x	x
C/C(=N\NC(=S)NCC(C)(C)C)c1cc(F)cc(F)c1O	8.5%	i	2.6%	u	12.6µM*
O=C(CCl)N(Cc1ccccc1)c1ccccc1	-13.3%	i	0.1%	i	20µM*
CCNc1ccc(Br)cc(C(=O)/C=C/c2ccc(Cl)cc2)c1=O	9.5%	i	12.6µM*	i	-13.2%
N#Cc1ccc(NC(=O)COc2ccccc2C(=O)Nc2ccccc2)cc1	0.5%	x	x	x	x
COc1ccc(NC(=O)c2oc3c(c2C)-c2nn(Cc4c(F)cccc4Cl)cc2CC3)c(OC)c1	x	i	x	i	9.1%
O=C(CCCc1ccccc1)Nc1nccs1	8.3%	i	x	i	11.2µM*
CCCCCCOC(=O)c1ccc(N)cc1	1.7%	i	-16.5%	i	12.6µM*
Cc1cccc(N=C2NN=C(c3ccc4c(c3)OCCO4)CS2)c1	3.2%	u	-3.7%	i	-4.6%
COc1ccc(S[C@]2(C(=O)N(C)C)CC(=O)N(c3ccsc3)[C@@H]2c2ccc(OC)cc2)cc1	x	i	x	x	x
Cc1cc(C)cc(NC(=O)OC2CC3CC2[C@H]2CCCCN2[C@H]3Cc2ccccc2)c1 (stereo partly drawn)	x	i	x	x	x
COc1ccc(C(=O)Oc2ccc(=O)n(-c3ccccc3)n2)cc1	7.4%	i	-2.3%	i	14.1µM*
Cc1ccc(N(C)S(=O)(=O)c2nnc(NC(=O)C3CCCCC3)s2)cc1	-0.1%	i	x	i	13.4%
CCOC(=O)Cn1c2ccc(C)cc2c2nc(C)sc21	-8.4%	i	3.7%	i	15.8µM*
O=C(O)CC1(CC(=O)Nc2ccc3sccc3c2)CCCCC1	-15.0%	i	1.5%	i	7.94µM*
COC(=O)c1ccc(/C=C(\C#N)c2nc3ccccc3s2)cc1	-11.0%	i	-4.6%	i	-12.6%
COCCNC(=O)c1ccc(CSc2nc3ccccc3s2)cc1	-3.4%	i	0.9%	i	u
OC[C@@H]1CC[C@@H](Cc2ccc(-c3ccccc3)cc2)O1	17.8µM*	i	x	i	11.2µM*
SMILES	aSyn yeast inh	FUS yeast rescue	Mito fusion yeast	Abeta rescue	TDP-43 yeast inh
C=C(Cl)COc1ccc2c(CCCC)cc(=O)oc2c1	-4.1%	i	26.9%	i	u
COc1ccc(C2=NN3C(C2)c2ccccc2OC32C(=O)N(C)c3ccccc32)cc1 (stereo not drawn)	5.3%	u	1.9%	i	22.4µM*
Cc1ccc(/C(O)=C2\C(=O)C(=O)N(CCc3c[nH]c4ccccc34)C2c2cccnc2)cc1 (stereo not drawn)	-1.8%	35.5µM*	-28.2%	i	-16.6%
COCCn1c(CNC(=O)c2cc(OC)c(OC)c(OC)c2)nc2cccnc21	x	i	x	i	-6.6%
COc1ccc(-c2nnn3c2Cn2c4ccccc4c(=O)n2[C@@H](C(C)C)C3)cc1	x	i	x	x	x
CCNc1ccc(Br)cc(C(=O)/C=C/c2c(Cl)cccc2Cl)c1=O	14.8%	u	7.4%	i	-6.5%
